Compound activity: PubChem, several laboratories
This is a sample that favours compounds with a hit; in the whole collection about 4.5% have one here.
CSC inhib – blocks cancer stem cells; cancer stem cell-like cells viability, luminescence; inhibition, % at 7.5 µM; 300,000 compounds, 1.1% hits; AID 2717; in the data active = inhibition above about 75%; tested in HMLE shEcad cells
Beta cell apopt – beta cell apoptosis inhibition; INS-1E cytokine-induced death, ATP luminescence, 48 h; percent of positive-control rescue, neutral wells zero; protection from apoptosis, % (no concentration beside the values); 300,000 compounds, 0.8% hits; AID 435005;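 active = Every replicate reaches about 75%, or at least half do and their mean reaches it too, limit read from the data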;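 also: 0% = cytokine-treated negative control wells and 100% = positive control rescue; higher means more ATP so stronger rescue from cytokine killing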
Jurkat NFkB inh – inhibitors of the PMA/ionomycin-induced NF-kB reporter in Jurkat cells; PMA/ionomycin-induced NF-kB luciferase reporter, luminescence; 330,000 compounds, 0.53% hits; inhibition, % at 4 µM; AID 435003; in the data active = inhibition above about 50%
Mdm2 MdmX PPI – inhibitors of human Mdm2/MdmX interaction; O15151+Q00987; SaOS-2 split-luciferase Mdm2/MdmX complementation, luminescence; inhibition, % at 8 µM; 330,000 compounds, 3% hits; AID 485346;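 active = inhibition of at least 50% at 8 µM in the primary screen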
Target sequence (O15151 whole entry, looked up): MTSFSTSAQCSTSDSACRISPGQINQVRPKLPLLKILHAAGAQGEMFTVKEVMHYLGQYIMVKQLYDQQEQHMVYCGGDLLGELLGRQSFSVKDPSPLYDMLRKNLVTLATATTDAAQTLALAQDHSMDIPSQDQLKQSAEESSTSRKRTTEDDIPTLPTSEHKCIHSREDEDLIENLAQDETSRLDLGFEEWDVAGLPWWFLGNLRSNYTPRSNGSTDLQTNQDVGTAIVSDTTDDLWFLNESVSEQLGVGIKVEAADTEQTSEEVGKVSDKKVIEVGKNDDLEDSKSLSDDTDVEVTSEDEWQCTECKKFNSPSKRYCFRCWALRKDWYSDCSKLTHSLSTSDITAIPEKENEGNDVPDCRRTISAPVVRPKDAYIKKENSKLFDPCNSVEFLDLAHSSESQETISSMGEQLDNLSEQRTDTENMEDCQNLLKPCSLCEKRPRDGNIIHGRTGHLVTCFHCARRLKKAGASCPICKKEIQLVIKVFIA
Target sequence (Q00987 whole entry, looked up): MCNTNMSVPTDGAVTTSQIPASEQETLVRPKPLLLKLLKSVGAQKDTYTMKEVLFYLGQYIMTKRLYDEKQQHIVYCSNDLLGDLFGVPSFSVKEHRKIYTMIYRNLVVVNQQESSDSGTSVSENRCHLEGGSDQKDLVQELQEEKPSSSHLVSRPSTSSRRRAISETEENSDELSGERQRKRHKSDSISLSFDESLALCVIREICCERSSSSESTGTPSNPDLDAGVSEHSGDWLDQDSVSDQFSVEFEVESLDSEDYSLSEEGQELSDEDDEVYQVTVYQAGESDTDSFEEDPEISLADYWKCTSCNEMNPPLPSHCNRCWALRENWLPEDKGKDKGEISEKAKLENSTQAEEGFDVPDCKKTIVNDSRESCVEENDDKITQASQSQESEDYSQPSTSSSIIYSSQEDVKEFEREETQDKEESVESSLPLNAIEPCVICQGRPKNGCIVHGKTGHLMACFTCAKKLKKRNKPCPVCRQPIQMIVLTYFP
Gli-Sufu block – antagonists of Gli-Sufu signaling; Sufu-KO-LIGHT fibroblasts, Gli luciferase reporter luminescence; inhibition, % at 5 µM; 340,000 compounds, 0.74% hits; AID 588413;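 active = inhibition above about 55%, limit read from the data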;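 also: 0% = DMSO-treated cells and 100% = wells with medium but no cells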
697 NFkB inh – inhibitors of the PMA/ionomycin-induced NF-kB reporter in 697 B cells; 330,000 compounds, 0.33% hits; inhibition, % at 4 µM; 697 B-cell NF-kB luciferase reporter, 16 h; in the data active = inhibition above about 35%
* marks the source's active call; other numbers are inactive results; . = not tested or not shown.

SMILES | CSC inhib | Beta cell apopt | Jurkat NFkB inh | Mdm2 MdmX PPI | Gli-Sufu block | 697 NFkB inh
CCCCCCn1c(O)c(C=NC2CCCCC2N)c(=O)[nH]c1=O (stereo not drawn) | 82.7* | -5.0 | -5.0 | -14.5 | 0.5 | -4.7
O=C(CN1CCCC1)Nc1ccc(Cl)cc1C(=O)c1ccccc1 | 85.0* | 16.8 | 0.3 | 8.1 | 9.6 | 14.8
N#CC(C#N)=C(C#N)c1ccc(Nc2ccccc2)cc1 | 93.4* | . | -11.1 | 13.5 | 6.0 | 6.7
CCN(CCCl)c1cc(CN(C)C)cc(NC(=O)c2ccc(C(=O)Nc3cc(CN(C)C)cc(N(CC)CCCl)c3)cc2)c1 | . | . | . | . | -15.7 | .
O=C(NP(=O)(N1CC1)N1CC1)c1cc(I)ccc1I | . | . | . | . | 18.9 | .
C/C(=N\Nc1ccccc1)c1c(O)[nH]c(=O)[nH]c1=O | 81.6* | . | 16.9 | 17.8 | 6.0 | 10.1
O=C(c1ccccc1)C(CN1CCCC1)c1ccccc1 (stereo not drawn) | 49.5 | 92.1* | . | . | 4.7 | .
Cc1ccc(-c2cc(-c3ccc(C)cc3)[n+](-c3ccc(C(=O)O)cc3)c(-c3ccc(C)cc3)c2)cc1 | -7.1 | -1.7 | -25.0 | 8.8 | -13.8 | -36.7
COC(=O)C1=C(c2ccc3ccccc3c2)C[C@@H]2CC[C@H]1N2C(=O)N1CCCCC1 | 6.5 | 1.4 | 7.1 | 18.3 | 41.4 | -8.1
O=[N+]([O-])c1ccc(OP(=O)(O)Oc2ccc([N+](=O)[O-])cc2)cc1 | . | . | . | . | 8.7 | .
CC(=NCCCn1ccnc1)c1c(O)n(-c2ccccc2)c(=O)[nH]c1=O | -13.2 | . | -0.6 | 9.8 | 0.2 | 0.4
COc1cc2cc(C(=O)N3CC(COS(C)(=O)=O)c4ccc(O)cc43)[nH]c2c(OC)c1OC (stereo not drawn) | . | . | . | . | 94.0* | .
COc1ccc(NC2Oc3cc4c(cc3C(c3cc(OC)c(OC)c(OC)c3)C2C)OCO4)cc1 (stereo not drawn) | . | . | . | . | 44.4 | .
C[C@]12CCC3C(CC[C@@H]4[C@H]5O[C@H]5CC[C@]34C)C1CC[C@@H]2O (stereo partly drawn) | . | . | . | . | 0.0 | .
CCCCCCn1c(=O)c(C(=O)Nc2ncccc2C)c(O)c2ccccc21 | 6.3 | 82.3* | -14.6 | 4.6 | 22.9 | -28.3
COc1ccc(C(=O)C2CCCN(C3CSCCSC3)C2)c(OC)c1 (stereo not drawn) | 77.5* | 3.3 | -5.9 | -9.5 | 21.8 | -22.6
CC(C)OCCCNC(=O)c1c(N)n(Cc2cccs2)c2nc3ccccc3nc12 | 118.4* | -11.5 | 6.1 | 17.9 | -1.0 | 9.9
CCCCC/C=C\C/C=C\C/C=C\C/C=C\CCCC(=O)Nc1ccc(O)cc1 | 85.0* | . | . | . | . | .
c1ccc2c(CN3CCCCC3)c[nH]c2c1 | 3.9 | -8.8 | 6.8 | 21.2 | 2.6 | 14.9
CC(=O)NC(Cc1ccc(N(CCCl)CCCl)cc1)C(=O)NC(C(=O)O)C(C)C (stereo not drawn) | -5.2 | -11.6 | -16.8 | 7.1 | -3.6 | -4.3
NC1CCc2cc(O)c(O)cc2C1 (stereo not drawn) | 2.4 | 3.7 | 7.2 | -25.2 | 48.0 | -1.4
O=C1NC(=O)N(Cc2ccco2)C(=O)/C1=C/C=C/c1ccco1 | 55.7 | 8.0 | -2.5 | 21.8 | 0.2 | 9.9
CCCCCCC(C)(C)c1ccc([C@@H]2C[C@H](O)CC[C@H]2CCCO)c(O)c1 | 103.2* | 6.3 | 7.0 | 19.6 | -1.9 | -6.1
CN1CCN(c2ccc([N+](=O)[O-])c3no[n+]([O-])c23)CC1 | 104.3* | 106.7* | . | . | 65.5* | .
Cc1oc2ccc(OC(=O)N(C)C)cc2c1C(=O)OC(C)C | -7.7 | -2.4 | 5.0 | 31.1 | -1.5 | 7.0
SMILES | CSC inhib | Beta cell apopt | Jurkat NFkB inh | Mdm2 MdmX PPI | Gli-Sufu block | 697 NFkB inh
Cc1ccc(N2C(=O)NC(=O)/C(=C\C=C\c3ccco3)C2=O)cc1 | 79.4* | 40.4 | -2.3 | 0.8 | 6.8 | 1.4
CC(=O)O[C@H]1C[C@@H]2OC3C=C(C)CCC3(C)[C@@]1(C)[C@@]21CO1 (stereo partly drawn) | . | . | . | . | 66.0* | .
CC(C)CCn1c(N)c(C(=O)NCc2cccs2)c2nc3ccccc3nc21 | 76.8* | -13.0 | -7.9 | 35.4 | 3.5 | -0.3
O=P(Oc1ccccc1)(Oc1ccccc1)N1CCN(c2ccc(F)cc2)CC1 | 2.0 | 78.1* | -1.1 | 29.7 | 5.8 | -10.4
CC(=O)OC1CCC2(C)C(CCC3C4CC(N5CC5)C(C(C)=O)C4(C)CC(=O)C32)C1 (stereo not drawn) | . | . | . | . | -24.0 | .
COC(=O)C12CCc3c(ccc4cc(OC)ccc34)C1=CC(=O)C2 (stereo not drawn) | . | . | . | . | 13.4 | .
